Test results as given in publication PMC4552634, “A New Set of Chemical Starting Points with Plasmodium falciparum Transmission-Blocking Potential for Antimalarial Drug Discovery” (PLoS ONE, 2015).
About 3,200 (25%) of roughly 13,000 compounds showed an effect of 50% or more. Some of the results follow.

test system: P. falciparum stage V gametocytes; parameters: BacTiter-Glo ATP luminescence viability of purified stage V gametocytes in 384-well plates, per cent inhibition versus DMSO; details: 48 h, 5 µM; inhibitor

Compound | % Inhibition
CN(C)C(=O)CN1CCN(c2ncnc(N3CCc4c([nH]c5ccccc45)[C@@H]3c3ccc4c(c3)CCO4)n2)CC1 [TCMDC-138571] | 5.552%
CCCCCCn1ccc2c3c(N)nc(N)nc3ccc21 [TCMDC-137994] | 106.4%
Cc1cccc(-c2nn(-c3ccccc3)c3[nH]c(=O)c(CN4CCSCC4)cc23)c1 [TCMDC-124897] | 84.44%
CN1CCN(Cc2ccc(-c3cc4c(Nc5ccc(OCc6cccc(F)c6)c(Cl)c5)ncnc4s3)[nH]2)CC1 [TCMDC-135458] | -90.63%
CCOc1cc2ncnc(Nc3ccc(OCc4c(Cl)cccc4Cl)c(OC)c3)c2cc1OCC [TCMDC-131927] | -5.801%
COc1ccc(CN2CCCC(N3CC4(OC3=O)c3ccccc3-c3ccccc34)C2)c(O)c1 (stereo not shown) [TCMDC-136068] | 22.8%
CC(C)[C@H](NC(=O)c1c(F)cccc1F)C(=O)Nc1ccc(Cc2nc3ccccc3s2)cc1 [TCMDC-125031] | 63.22%
O=C(NCC1CCN(Cc2cccc(C(F)(F)F)c2)C1)c1cc(-c2cccc(Cl)c2)cs1 (stereo not drawn) [TCMDC-134485] | 50.21%
COCCn1c(C)cc(C(=O)CN2C(=O)NC(C)(c3ccc(C(C)(C)C)cc3)C2=O)c1C (stereo not drawn) [TCMDC-125434] | 51.6%
O=C(NC1CC1)C1CCN(Cc2cc3ccccc3n2Cc2ccc(Cl)cc2)CC1 [TCMDC-125065] | 41.24%
CC(=O)C1(c2ccccc2)CCN(CCC2(c3ccc(Cl)c(Cl)c3)CN(C(=O)Nc3cc(F)cc(F)c3)CCO2)CC1 (stereo not shown) [TCMDC-135332] | -16.09%
O=C(Cc1ccccc1)NC(CCN1CCC(O)(c2cccc(C(F)(F)F)c2)CC1)c1ccc(Cl)c(Cl)c1 (stereo not shown) [TCMDC-141711] | 14.28%
CC(C)C[C@@H](/C=N/N1CCOC1=O)NC(=O)[C@H](CC(C)C)NC(=O)c1ccc(F)cc1 [TCMDC-136186] | -17.2%
COc1ccc2nccc([C@@H](O)CN3CCC(NCc4ccc5c(n4)NC(=O)CS5)C(F)C3)c2c1 (stereo partly drawn) [TCMDC-141718] | -27.67%
CCN1CCC2(c3cccc(OC)c3)Cc3nc4ccccc4c(-c4ccccc4)c3CC2C1 (stereo not shown) [TCMDC-138968] | 77.57%
CS(=O)(=O)c1ccc(CNCc2ccc(-c3ccc(-c4nc5cc(C(F)(F)F)ccc5[nH]4)cc3)cc2)cc1.O=C(O)C(F)(F)F [TCMDC-132901] | -22.07%
O=c1cc(NCCCCNCc2cccc(Cl)c2)[nH]c2ccccc12 [TCMDC-139311] | -48.31%
COc1cc(Nc2ncnc3cc(OC)c(OC)cc23)cc([N+](=O)[O-])c1 [TCMDC-138138] | 82.08%
O=C(NCc1cccc2ccccc12)C(c1cc2ccccc2o1)N1CCN(C(c2ccccc2)c2ccccc2)CC1 (stereo not shown) [TCMDC-141007] | 25.05%
CC(=O)c1ccc(NC(=O)Nc2ccc(N(C)c3ccnc(NC4CC4)n3)cc2)cc1 [TCMDC-138767] | 82.68%
COc1cccc(C2=CC(C)(C)Oc3cc(OCCN(C)C)ccc32)c1 [TCMDC-131403] | 8.416%
CCOC(=O)CCCOc1c(OC)cc(Cc2cnc(N)nc2N)cc1OC [TCMDC-137899] | -8.343%

Compound | % Inhibition
Clc1ccc(CNc2nc(NCCc3cnc[nH]3)nc(NC3CCCCC3)n2)cc1 [TCMDC-139734] | -12.92%
CC(CN1CCN(C)CC1)C(=O)Nc1ccc(-c2ccc(-c3nc4ccccc4[nH]3)cc2)cc1 (stereo not shown) [TCMDC-137148] | 72.16%
CCCCCCP(=O)(COc1ccc(CCN(CC(O)COc2cccc3[nH]c(C(N)=O)cc23)CC(O)COc2cccc3[nH]c(C(N)=O)cc23)cc1)OCCCC (stereo not shown) [TCMDC-139041] | 20.08%
CC(C)C[C@@H](C(=O)N[C@@H](CCCCNC(=O)OCc1ccccc1)C(=O)Nc1nccs1)[C@H](C)N(O)C=O [TCMDC-137184] | -15.37%
CCOC(=O)C(=O)N1c2ccc(OCC)cc2-c2c(ssc2=S)C1(C)C [TCMDC-124090] | -28.77%
CCNc1cc(C(=O)N[C@@H](Cc2ccc(F)c(F)c2)[C@H](O)CNC2CCCCC2)cc(N2CCCCS2(=O)=O)c1 [TCMDC-135060] | 26.39%
CC1CN(c2cnn(Cc3cccc(NC(=O)Nc4ccc(-c5ccccc5)cc4)c3)c(=O)c2Cl)CC(C)N1 (stereo not shown) [TCMDC-141935] | -13.22%
COc1cc(C2CCCCC2)c(OC)cc1CC1c2cc(O)c(Cl)cc2CCN1C (stereo not drawn) [TCMDC-137539] | -5.034%
O=C(/C=C/c1ccc(Cl)c(Cl)c1)NCCCCCN1CCN(C(=O)Nc2ccc(Cl)c(C(F)(F)F)c2)CC1 [TCMDC-135735] | -27.61%
Cc1ccc(-c2nc(N3CCN(C(=O)c4ccco4)CC3)c3ccc(Cl)cc3n2)cc1 [TCMDC-124781] | 24.46%
O=C(Nc1cccc(-c2nn3ccccc3c2-c2ccnc(Nc3ccccc3)n2)c1)c1c(F)cccc1F [TCMDC-135526] | -37.81%
CCN1CCN(CC(O)CNC(=O)Nc2ccc(Cl)cc2)CC1 (stereo not shown) [TCMDC-134634] | 26.07%
CCCCCCN1CCCN(Cc2ccc(C(=O)Nc3ccc(C(C)C)cc3)cc2)CC1 [TCMDC-136423] | 90.22%
COc1ccc2c(c1)C(C)(CCCN(C)C)C(=O)N2C (stereo not shown) [TCMDC-138945] | 13.31%
NC1CCCN(Cc2cccc(-c3ccc(-c4nc5ccccc5[nH]4)s3)c2)C1.O=C(O)C(F)(F)F (stereo not drawn) [TCMDC-133870] | 15.45%
COc1cccc2sc(N3CCN(C(=O)c4ccc([N+](=O)[O-])o4)CC3)nc12 [TCMDC-125150] | 57.22%
Cc1cc(N(C)C)nc(Nc2ccc(NC(=O)COc3ccccc3)cc2)n1 [TCMDC-124975] | -15.54%
Cc1ccc(O)c(CN2CCCC(COC(c3ccc(F)cc3)c3ccc(F)cc3)C2)c1 (stereo not shown) [TCMDC-136033] | -2.358%
COc1cc(C)c(NC(=O)c2cccc3c(=O)c(C)c(-c4ccccc4)oc23)cc1OC [TCMDC-125261] | -26.52%
CC(C)(C)c1ccc(C(=O)N2CCC3(CC2)C(=O)N(CC(=O)NCC2CCCO2)CN3c2ccccc2)cc1 (stereo not drawn) [TCMDC-125172] | -58.74%
Cc1c(O)cccc1Nc1ccnc2ccc(C(F)(F)F)cc12 [TCMDC-138246] | -8.539%
